# From PubChem BioAssay (NCATS)
# Inconclusive results are not listed. A number with no mark means an inactive call. Active and inactive are the calls of the source. Calls follow the shape of the dose curve; as a rule, active = well fitted cell-killing curve with a large enough effect; inconclusive = small, poorly fitted or top-dose-only effect, or effect the other way; inactive = no such curve, though single readings can be large or run the other way.
# Assay: Viability qHTS for spleen associated tyrosine kinase inhibitor (SYKi) drug resistant MV4-11 cells (AID 1963824); also: nearly all actives have a fitted effect of over 35% in size
# Conditions: SYKi-resistant MV4-11 viability, CellTiter-Glo, 72 h; series mostly up to 45 µM; viability, % of control: at the top concentration
# How it was run: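 SYK-inhibitor-resistant MV4-11 AML cells were seeded at 500 per well onto compound and cultured 72 hours (37 °C, 5% CO2). CellTiter-Glo was then added, and after 10 min at room temperature, luminescence gave viability.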
# Potency is read from the fitted curve at half-maximal effect.
Compound,Potency,"viability, % of control"
CCN1CCN(Cc2ccc(C(=O)Nc3ccc(C)c(Oc4ccc5c(c4)CC(=O)N5)c3)cc2C(F)(F)F)CC1,8.2 µM (active),–
N#Cc1ccc(O[C@@H]2c3ccccc3C[C@H]2N2CCC[C@@H](N)C2)c(Cl)c1,16.4 µM (active),–
C[C@@H]1O[C@@H](O[C@H]2[C@H](OC(=O)[C@]34CCC(C)(C)C[C@H]3C3=CCC5[C@@]6(C)C[C@H](O)[C@H](O[C@@H]7O[C@H](CO)[C@@H](O)[C@H](O)[C@H]7O)[C@@](C)(CO)C6[C@H](O)C[C@@]5(C)[C@]3(C)C[C@H]4O)OC[C@H](O)[C@@H]2O)[C@H](O)[C@H](O)[C@H]1O[C@@H]1OC[C@@H](O)[C@H](O[C@H]2OC[C@](O)(CO)[C@H]2O)[C@H]1O (stereo partly specified),–,104% [at 9.25 µM]
Cc1ccccc1CN1CCn2c1nc1c(c2=O)CN(Cc2ccccc2)CC1,–,96%
COC(=O)CCc1cc2ccoc2c(OC)c1O[C@@H]1O[C@H](CO)[C@@H](O)[C@H](O)[C@H]1O,–,78.7% [at 17.3 µM]
O=C1Cc2c([nH]c3ccc([N+](=O)[O-])cc23)-c2ccccc2N1,0.502 µM (active),–
CN(C)CC1CCn2cc(c3ccccc32)C2=C(C(=O)NC2=O)c2cn(c3ccccc23)CCO1 (stereo unspecified),0.411 µM (active),–
O=c1[nH]c2cccc(N3CCN(Cc4ccc(-c5ccccc5)cc4)CC3)c2o1,20.6 µM (active),–
O=C(CNC(=O)c1cccc(C(F)(F)F)c1)N[C@@H]1CCN(Cc2ccc(Cl)cc2)C1,23.1 µM (active),–
CC(C)Oc1ccc(-c2nc(-c3cccc4c3CCC4NCCC(=O)O)no2)cc1C#N (stereo unspecified),–,75.8%
FC(F)(F)c1ccc(/C=C/c2nc(COc3ccc(CCCCn4ccnn4)cc3)co2)cc1,0.0263 µM (active),–
